This is a sample that favours compounds with a hit; in the whole collection about 8.1% have one here.
KB-V1 MDR tox = kills drug-selected multidrug resistant KB-V1 cells; 400,000 tested, 3.4% active; Potency, µM (doses to about 46.1 µM), most hits filed as cytotoxic; KB-V1 MDR cells viability, CellTiter-Glo, 72 h; AID 1347076; note: % is set by controls: 0 for no effect and ±100 for the full control effect; nearly all actives have a fitted effect of over 60% in size
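Drug-selected KB-V1 cells, grown in DMEM lacking phenol red with 10% FBS, receive compound titrations; after three days at 37 degrees C, surviving cell ATP is quantified by CellTiter-Glo luminescence and responses normalized and curve-fitted.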
MCF10A rerep = induces DNA re-replication in MCF 10a normal breast cells | MCF 10A DNA re-replication, Hoechst nuclear intensity, 48 h | Potency, µM (highest dose often 46.1 µM), without a hit: at the highest dose activity, positive = re-replication, actives largely listed as activators | 350,000 tested, 2.9% active; note: % of control where 0% means no effect; nearly all actives have a fitted effect of over 50% in size
SW480 rereplic = inducers of DNA re-replication in SW480 colon cancer cells | SW480 DNA re-replication, Hoechst DNA content imaging, 48 h | Potency, µM (doses to about 46.1 µM), inactives show at the highest dose re-replication activation, actives largely listed as activators | 340,000 tested, 1.8% active | AID 624297; note: % of control where 0% means no effect; nearly all actives have a fitted effect of over 55% in size
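Readout is total intensity of Hoechst-stained nuclei, excited at 405 nm and collected at 500-530 nm. Compound treatment lasted 48 hr at 37 C in 5% CO2 before staining.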
KB-3-1 tox = kills parental KB-3-1 adenocarcinoma cells. Potency, µM (series often up to 46.1 µM), actives largely listed as cytotoxic. KB-3-1 viability, CellTiter-Glo ATP luminescence, 72 h. 400,000 tested, 1.4% active; note: % is set by controls: 0 for no effect and ±100 for the full control effect; nearly all actives have a fitted effect of over 60% in size
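Multi-concentration cytotoxicity screen in KB-3-1 cells grown in DMEM lacking phenol red with 10% FBS. After 72 h at 37 °C with compound, ATP-dependent luminescence was recorded.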
ELG1 repair inh = inhibitors of ELG1-dependent DNA repair in HEK293T cells; Potency, µM (doses to about 46.1 µM), for the others: top-dose activity change, negative = inhibition, most hits filed as inhibitors; HEK293T ELG1-luciferase reporter, luminescence, 16 h; DNA damage induced by 5-fluorouridine; 330,000 tested, 2.3% active; AID 504467; note: % is set by controls: 0 for no effect and ±100 for the full control effect; nearly all actives have a fitted effect of over 55% in size
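Luminescence from the luciferase reporter, measured 30 min after ONE-Glo reagent at room temperature, was the read-out. Beforehand, 2,000 cells per well were exposed for 16 hr at 37 °C to 5-fluorouridine together with compound or vehicle.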
The depositor's hits bear a star; i = inactive; ? = inconclusive; / = no result shown; [ ] = dose if it differs, or a comment. Calls come from the whole dose curve; as a rule, active = well fitted curve in the direction sought with a large enough effect; inconclusive = small, poorly fitted or top-dose-only effect, or another doubt; inactive = no such curve, though single readings can be large; an effect the other way counts as inactive or inconclusive. Potency is the fitted concentration of half-maximal effect.

SMILES	KB-V1 MDR tox	MCF10A rerep	SW480 rereplic	KB-3-1 tox	ELG1 repair inh
COc1ccc(-c2cc(-c3ccccc3)[n+](C)c(-c3ccccc3)c2)cc1	i	13%	?	3.3µM*	?
CC(=O)Nc1ccccc1C(=O)OCc1cccc(F)c1	i	10%	-5%	i	?
Cc1cc(N2CCCC2)ccc1C=C(C#N)C#N	i	0%	-14%	i	-13%
COC(=O)C1=C(c2ccc(-c3ccccc3)c(F)c2)C[C@@H]2CC[C@H]1N2C(=O)NCCOc1ccccc1	i	21%	?	i	?
COC(=O)C1=C(c2ccc(Cl)c(C(F)(F)F)c2)C[C@@H]2CC[C@H]1N2C(=O)NCCOc1ccccc1	i	-3%	-1%	i	?
CCOC(=O)C1(CCOc2ccccc2)CCN(Cc2cccc(O)c2)CC1	i	13%	3%	i	-14%
CC1Oc2cc3c(-c4c(O)cc(O)c5c(O)c6c(cc45)OC(C)C(C)C6=O)c(O)cc(O)c3c(O)c2C(=O)C1C (stereo not given)	?	-1%	13µM*	?	6.5µM*
Cc1cc(Br)c(NC(=O)CN2CC=C(c3ccccc3)CC2)c(Br)c1	i	?	?	i	?
O=C1c2ccccc2C(=O)C1C(=O)C(c1ccccc1)c1ccccc1	/	24µM*	?	/	/
COc1cc2oc(=O)c(CC(=O)N3C[C@H]4C[C@@H](C3)c3cccc(=O)n3C4)c(C)c2cc1Cl	i	?	5%	i	/
CCOC(=O)[C@]12Cc3cc(OC)ccc3[C@H]1N(CC(=O)OC)C(=O)c1cc(OC)ccc12	?	/	/	4.6µM*	/
Cc1ccc(CNCCc2ccc(F)cc2)s1	i	-5%	-4%	i	-7%
CCCCn1nnnc1C(c1ccccc1)N1CCC2(CC1)C(=O)NCN2c1ccccc1 (stereo not given)	i	/	/	i	/
CN1c2ccccc2C(NCCCCCCC(=O)O)c2ccc(Cl)cc2S1(=O)=O (stereo not given)	/	0%	2%	/	/
CC(=O)OC(C)(C)/C=C/C(=O)[C@](C)(O)C1[C@H](O)C[C@@]2(C)C3CC=C4C(C[C@H](O)C(=O)C4(C)C)[C@]3(C)C(=O)C[C@]12C (stereo not given in full)	0.92µM*	?	?	0.037µM*	?
Cc1ccc(-c2cc(-c3ccccc3)cc(-c3ccccc3)[n+]2-c2ccc(C(=O)O)cc2)cc1	i	0%	?	i	-1%
COC1=C[C@@H]2C3=C([C@@H]2C1=O)[C@@H](NC(C)=O)CCc1cc(OC)c(OC)c(OC)c13	i	-7%	-37%	i	13%
CC(=O)O[C@]1(c2ccccc2)CCN(C)[C@H]2CCCC[C@@H]21	i	0%	-3%	i	13%
Nc1ncnc2c1ncn2[C@@H]1O[C@@H]2COP(O)(=S)O[C@H]2[C@H]1O (stereo not given in full)	i	/	/	i	/
CC(C)(O)/C=C/C(=O)C(C)(O)C1C(O)CC2(C)C3CC=C4C(C=C(O)C(=O)C4(C)C)C3(C)C(=O)CC12C (stereo not given)	0.92µM*	2.9µM*	?	0.18µM*	/
CC12CN3C(O)C(C)(C1)CC(C)(C2)C3O (stereo not given)	i	?	5%	i	-17%
COC(=O)C1=C(c2cccc(OCc3ccccc3)c2)C[C@@H]2CC[C@H]1N2C(=O)NCCOc1ccccc1	?	13µM*	-33%	?	-27%
CCCCCCOc1ccc(C(=O)n2cnc(N)n2)cc1	i	23µM*	-4%	i	16%
COc1ccc(C2=CC(c3ccc4c(c3)OCO4)c3c(c4ccccc4oc3=O)O2)cc1OC (stereo not given)	2.6µM*	2.6µM*	6.5µM*	2.9µM*	/
COc1cc([C@@H]2c3cc4c(cc3C[C@H]3COC(=O)[C@@H]32)OCO4)cc(OC)c1O	i	/	/	?	/
SMILES	KB-V1 MDR tox	MCF10A rerep	SW480 rereplic	KB-3-1 tox	ELG1 repair inh
NC1CC2CCCCC2CC1(O)c1ccccc1 (stereo not given)	i	/	/	i	/
NP(=O)(Oc1ccc(Cl)cc1)Oc1ccc(Cl)cc1	i	?	50%	i	13%
Cc1cccc(-n2c(O)c(C=NCCCN3CCOCC3)c(=O)[nH]c2=O)c1C	i	22%	-2%	i	12%
CCOC(=O)C1(c2ccccc2)CCN(CCC(C#N)(c2ccccc2)c2ccccc2)CC1	?	?	2.8µM*	i	/
CCCC(=O)NC1=C(N2CC2)C(=O)C(NC(=O)CCC)=C(N2CC2)C1=O	i	?	2.3µM*	i	/
CN(C)S(=O)(=O)c1cc(NC(=O)C[N+]23CCN(CC2)CC3)ccc1Cl	?	5%	-6%	i	1%
CC(C)(C)c1ccc(/C=C2\Oc3cc(OC(=O)N4CCOCC4)ccc3C2=O)cc1	i	15µM*	?	i	0%
Fc1ccc2c(c1)nnn2C1CCN(Cc2ccccc2)CC1	i	1%	0%	i	-7%
CC(C)(COC(=O)C(c1ccccc1)c1ccccc1)CN1CCOCC1	i	?	12%	i	/
COc1cc(C2c3cc4c(cc3CC3COC(=O)C32)OCO4)cc(OC)c1OC (stereo not given)	0.58µM*	6.5µM*	?	0.92µM*	8%
COCCCn1c(-c2ccc(OC)cc2)cc(C(=O)NC2CCCCCCC2)c1C	i	?	?	?	23µM*
O=C1NCN(c2ccccc2)C12CCN(CC1COc3ccccc3O1)CC2 (stereo not given)	/	1%	2%	/	/
CCC1CN2CCc3cc(OC)c(OC)cc3C2CC1CC1NCCc2c1[nH]c1ccc(O)cc21 (stereo not given)	i	?	?	0.41µM*	/
CCOC(=O)[C@]12Cc3cc(N(C)C)ccc3[C@H]1N(Cc1ccccc1)C(=O)c1ccccc12	?	15%	-1%	?	/
C[n+]1c(-c2ccccc2)cc(CCCCc2cc(-c3ccccc3)[n+](C)c(-c3ccccc3)c2)cc1-c1ccccc1	i	?	3%	?	?
C=CCn1c(O)c(C(C)=NC(C)c2ccccc2)c(=O)[nH]c1=O (stereo not given)	?	1%	-4%	i	?
Cn1nc(-c2ccccc2)nc2c(=O)n(C)c(=O)nc1-2	5.8µM*	/	/	4.6µM*	/
CCC(=Nc1ccc(OC)cc1OC)c1c(O)n(C2CCCCC2)c(=O)[nH]c1=O	i	?	17%	i	18µM*
CSC1=NC(C)(C)CC2(C)Nc3ccccc3N12 (stereo not given)	i	-5%	-187%	i	?
